The text below walks through data of PubChem BioAssay (Tox21).

Assay [1] can be described thus: Caspase-3/7 induction in HepG2 cells by small molecules, qHTS assay (AID 1346978). Further: nearly all actives have a fitted effect of over 15% in size. The gist of the method: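 Wild-type HepG2 cells (2,000/well) were settled 5 h at 37 C, 5% CO2, then exposed to compounds in DMSO for 17 h. Caspase-3/7 activity was read by luminescence 30 min after adding Caspase-Glo 3/7 reagent at room temperature.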
Background: Quantitative high-throughput screening tests each substance at several concentrations.

Assay [2] in a line: Caspase-3/7 induction in CHO-K1 cells by small molecules, qHTS cell viability counter screen (AID 1346979). Further: nearly all actives have a fitted effect of over 35% in size. Further: potency means the concentration at half of the fitted maximal effect. The gist of the method:
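Cytotoxicity counter screen: CellTiter-Fluor added to compound-treated wild-type CHO-K1 cells at 16 h (37C, 5% CO2), fluorescence measured 1 h later; same wells as caspase-3/7 measurement.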

Assay [3] can be described thus: Caspase-3/7 induction in CHO-K1 cells by small molecules, qHTS assay (AID 1346980). Further: nearly all actives have a fitted effect of over 15% in size. The gist of the method:
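Wild-type cells were seeded at 1,500 per well and settled 5 hr at 37 C, 5% CO2, then exposed to DMSO-dissolved compounds for 17 hr. Caspase-Glo 3/7 reagent was added, and luminescence was read after 30min at room temperature.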

Assay [4] in a line: Caspase-3/7 induction in HepG2 cells by small molecules, qHTS cell viability counter screen (AID 1346981). Further: series mostly up to about 92 µM; nearly all actives have a fitted effect of over 30% in size. The gist of the method: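 Cell viability is measured as a cytotoxicity counter screen alongside the Caspase-Glo 3/7 readout in identical wells. Wild-type HepG2 cells are treated with test compounds for 16 hr at 37 C before CellTiter-Fluor addition and a 1-hr incubation.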

Assay [5] addresses Nuclear receptor subfamily 1 group I member 2 (Homo sapiens) (UniProt O75469). Briefly: Human pregnane X receptor (PXR) small molecule agonists, qHTS assay (AID 1346982). Further: nearly all actives have a fitted effect of over 35% in size. Further: potency means the concentration at half of the fitted maximal effect. The gist of the method: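 Cells: HepG2 stably carrying PXR-Luc. Medium held 5% charcoal-stripped FBS. Compounds in DMSO added after 5 hr plating, incubated 24 hr, then luminescence quantified with ONE-Glo.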

The target of assay [6] is Cytochrome P450 2D6 (Homo sapiens) (UniProt P10635). The assay can be described thus: Cytochrome P450 Family 2 Subfamily D Member 6 (CYP2D6) small molecule antagonists: luciferase reporter qHTS assay (AID 1671196). Further: nearly all actives have a fitted effect of over 50% in size. Further: potency means the concentration at half of the fitted maximal effect. The gist of the method: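 Enzyme and proluciferin substrate were first combined with test chemical for 10 min at room temperature. Adding NADPH regeneration solution started a 1 h reaction, stopped with luciferin detection reagent and read by luminescence 20 min later.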
(In general: Reporter assays use an easily measured gene product as a stand-in for the process of interest.)

For assay [7], the target named is Cytochrome P450 2C19 (Homo sapiens) (UniProt P33261). Briefly: Cytochrome P450 Family 2 Subfamily C Member 19 (CYP2C19) small molecule antagonists: luciferase reporter qHTS assay (AID 1671197). Further: nearly all actives have a fitted effect of over 65% in size. Further: potency means the concentration at half of the fitted maximal effect. The gist of the method: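 First, compounds are pinned into enzyme-substrate mix and held 10 min at room temperature. Second, NADPH regeneration solution is added and plates incubate 1 h at 37C. Third, detection reagent is added and luminescence read after 20 min.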

Assay [8] concerns the target Cytochrome P450 2C9 (Homo sapiens) (UniProt P11712). The assay can be described thus: Cytochrome P450 Family 2 Subfamily C Member 9 (CYP2C9) small molecule antagonists: luciferase reporter qHTS assay (AID 1671198). Further: nearly all actives have a fitted effect of over 50% in size. Further: potency means the concentration at half of the fitted maximal effect. The gist of the method: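 CYP2C9 activity was measured with a P450-Glo proluciferin substrate. Enzyme–substrate mix was held with compound for 10 min at room temperature, then NADPH regeneration solution was added for 1 h at 37C. Luciferin product was read as luminescence.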

Assay [9] concerns the target Voltage-gated inwardly rectifying potassium channel KCNH2 (Homo sapiens) (UniProt Q12809). The assay can be described thus: Human Ether-a-go-go-Related Gene (hERG) channel small molecule antagonists: fluorescence cell-based qHTS assay (AID 1671200). Further: nearly all actives have a fitted effect of over 50% in size. Further: potency means the concentration at half of the fitted maximal effect. The gist of the method: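 Thallium flux as potassium surrogate: FluxOR II dye loaded 1 h at room temperature into hERG-expressing U2OS cells, then stimulus buffer added after 10 min. Kinetic 480 nm excitation/540 nm emission read, 2 min.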
Background: hERG is a cardiac potassium channel; its block is linked to QT prolongation.

Assay [10] addresses Cytochrome P450 3A4 (Homo sapiens) (UniProt P08684). The assay can be described thus: Cytochrome P450 Family 3 Subfamily A Member 4 (CYP3A4) small molecule antagonists: luciferase reporter qHTS assay (AID 1671201). Further: nearly all actives have a fitted effect of over 50% in size. Further: potency means the concentration at half of the fitted maximal effect. The gist of the method: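 Recombinant human CYP3A4 converts a proluciferin substrate to luciferin over 1 h at room temperature after NADPH regeneration solution is added (compound preincubated 10 min); detection reagent stops reaction, luminescence read 20 min later as relative units.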

Assay [11] is described as follows: Human pregnane X receptor (PXR) small molecule agonists, qHTS cell viability counter screen (AID 1346977). Further: nearly all actives have a fitted effect of over 50% in size. Further: potency means the concentration at half of the fitted maximal effect. The gist of the method: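 Same-well viability read: CellTiter-Fluor added after 23 hr compound exposure, fluorescence measured 1 hr later. Cells were PXR-Luc HepG2 seeded at 2,000/well in 5% charcoal-stripped FBS medium, rested 5 hr before dosing at 37 C.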

Assay [12] concerns the target Nuclear receptor subfamily 1 group I member 2 (Rattus norvegicus) (UniProt Q9R1A7). The assay can be described thus: Rat pregnane X receptor (rPXR) activation by small molecules, qHTS assay (AID 1346983). Further: nearly all actives have a fitted effect of over 20% in size. The conditions noted are these: rPXR luciferase reporter cells, One-Glo luminescence, 24 h; max activation: hits give high values. The gist of the method:
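Cell-based rPXR luciferase reporter assay, 2,000 cells per well, rested 5hr at 37 C before compound addition in DMSO, then 24 hr at 37 C. One-Glo reagent was added and luminescence read after 30 min at room temperature.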

The target of assay [13] is Nuclear receptor subfamily 1 group I member 2 (Homo sapiens) (UniProt O75469). Briefly: CYP3A4 induction through human pregnane X receptor (PXR) by small molecules, qHTS assay (AID 1346984). Further: nearly all actives have a fitted effect of over 40% in size. The gist of the method: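 Quantitative HTS in DPX-2 cells, i.e. HepG2 transfected with PXR response element and CYP3A4-promoter luciferase. Compounds in DMSO incubated 24hr at 37C; then P450-Glo CYP3A4 substrate, 3uM final, 3hr; One-Glo luminescence.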

Assay [14] shares this target. Briefly: Human pregnane X receptor (PXR) activation by small molecules, qHTS assay (AID 1346985). Further: nearly all actives have a fitted effect of over 40% in size. Further: potency means the concentration at half of the fitted maximal effect. The gist of the method:
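DPX-2 cells (HepG2 co-transfected with a PXR response element and a CYP3A4-promoter luciferase construct) were seeded at 2,000 per well, rested 5 hr at 37C, then exposed to DMSO-dissolved compounds for 24 hr. Activation was read as luciferase luminescence.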

Assay [15] deals with Cytochrome P450 1A2 (Homo sapiens) (UniProt P05177). Briefly: Cytochrome P450 Family 1 Subfamily A Member 2 (CYP1A2) small molecule antagonists: luciferase reporter qHTS assay (AID 1671199). Further: nearly all actives have a fitted effect of over 50% in size. Further: potency means the concentration at half of the fitted maximal effect. The gist of the method: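 Compounds were incubated with CYP1A2 and a luminogenic proluciferin substrate for 10 min at room temperature before the reaction was started with NADPH regeneration solution. After 1 h, detection reagent was added and light output, proportional to CYP activity, was recorded.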

The structures appear in SMILES notation. “And” between values parts separate entries of the source, which are not always exact repeats. Identical values can stand only once. Values without a mark were called inactive. Records with an inconclusive call do not appear. The source made the active and inactive calls. The call rests on the fitted dose curve; in most records, active means well fitted curve in the direction sought with a large enough effect in the repeat runs; inconclusive means weak or mixed curves; inactive means no such curve, though single readings can be large; an effect the other way counts as inactive or inconclusive.
On the % scale 0 is the no-effect control and ±100 the full control effect.

Chain of Nuclear receptor subfamily 1 group I member 2 (Rattus norvegicus) (Q9R1A7 whole entry, looked up): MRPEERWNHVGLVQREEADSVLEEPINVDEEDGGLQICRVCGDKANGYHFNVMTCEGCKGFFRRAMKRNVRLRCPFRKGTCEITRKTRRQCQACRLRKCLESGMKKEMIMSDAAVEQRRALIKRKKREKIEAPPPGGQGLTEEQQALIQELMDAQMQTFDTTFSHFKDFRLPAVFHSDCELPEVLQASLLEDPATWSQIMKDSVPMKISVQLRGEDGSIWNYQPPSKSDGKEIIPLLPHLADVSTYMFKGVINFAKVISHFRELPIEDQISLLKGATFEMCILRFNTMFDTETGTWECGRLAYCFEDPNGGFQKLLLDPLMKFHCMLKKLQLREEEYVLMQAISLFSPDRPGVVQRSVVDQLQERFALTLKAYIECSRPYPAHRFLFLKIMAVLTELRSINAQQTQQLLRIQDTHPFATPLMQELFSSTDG
Chain of Cytochrome P450 2C9 (Homo sapiens) (P11712 whole entry, looked up): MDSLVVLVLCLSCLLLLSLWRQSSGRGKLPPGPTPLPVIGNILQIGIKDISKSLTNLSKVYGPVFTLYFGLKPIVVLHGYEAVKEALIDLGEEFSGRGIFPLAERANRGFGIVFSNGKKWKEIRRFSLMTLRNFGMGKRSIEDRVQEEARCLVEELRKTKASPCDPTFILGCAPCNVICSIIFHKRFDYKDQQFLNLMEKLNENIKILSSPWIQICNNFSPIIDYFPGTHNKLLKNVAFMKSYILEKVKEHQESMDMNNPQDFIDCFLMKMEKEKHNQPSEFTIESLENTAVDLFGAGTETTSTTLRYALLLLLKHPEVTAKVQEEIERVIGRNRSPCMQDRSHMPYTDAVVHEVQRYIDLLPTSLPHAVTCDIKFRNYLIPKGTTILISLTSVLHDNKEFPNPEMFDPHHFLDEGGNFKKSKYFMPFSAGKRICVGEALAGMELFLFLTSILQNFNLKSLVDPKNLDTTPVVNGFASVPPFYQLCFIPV
Chain of Cytochrome P450 2D6 (Homo sapiens) (P10635 whole entry, looked up): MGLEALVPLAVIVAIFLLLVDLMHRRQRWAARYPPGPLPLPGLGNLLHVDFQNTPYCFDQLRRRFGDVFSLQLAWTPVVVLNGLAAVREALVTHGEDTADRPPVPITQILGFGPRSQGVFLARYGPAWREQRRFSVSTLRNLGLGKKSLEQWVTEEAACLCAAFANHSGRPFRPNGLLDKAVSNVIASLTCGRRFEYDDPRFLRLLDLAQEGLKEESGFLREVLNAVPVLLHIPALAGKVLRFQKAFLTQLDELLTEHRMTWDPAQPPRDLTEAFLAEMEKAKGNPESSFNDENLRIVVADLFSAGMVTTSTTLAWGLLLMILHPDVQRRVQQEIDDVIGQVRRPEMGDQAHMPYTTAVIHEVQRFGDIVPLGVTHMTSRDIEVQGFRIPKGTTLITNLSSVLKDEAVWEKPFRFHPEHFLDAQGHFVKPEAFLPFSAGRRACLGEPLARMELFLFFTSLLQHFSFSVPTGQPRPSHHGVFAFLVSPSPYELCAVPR
Chain of Cytochrome P450 2C19 (Homo sapiens) (P33261 whole entry, looked up): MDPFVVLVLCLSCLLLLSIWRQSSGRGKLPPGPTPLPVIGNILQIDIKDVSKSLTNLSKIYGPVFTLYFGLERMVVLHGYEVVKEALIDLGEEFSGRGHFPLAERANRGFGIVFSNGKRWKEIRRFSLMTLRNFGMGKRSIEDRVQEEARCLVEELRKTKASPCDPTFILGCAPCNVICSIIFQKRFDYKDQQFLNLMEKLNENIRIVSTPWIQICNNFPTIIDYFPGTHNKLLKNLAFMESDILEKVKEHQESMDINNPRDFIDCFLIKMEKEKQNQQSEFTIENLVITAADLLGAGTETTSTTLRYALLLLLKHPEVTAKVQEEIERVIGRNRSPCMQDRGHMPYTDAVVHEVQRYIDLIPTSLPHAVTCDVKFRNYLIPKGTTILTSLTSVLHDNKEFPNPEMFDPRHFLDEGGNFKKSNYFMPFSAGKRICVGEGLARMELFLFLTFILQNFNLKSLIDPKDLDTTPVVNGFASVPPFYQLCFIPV
Chain of Cytochrome P450 3A4 (Homo sapiens) (P08684 whole entry, looked up): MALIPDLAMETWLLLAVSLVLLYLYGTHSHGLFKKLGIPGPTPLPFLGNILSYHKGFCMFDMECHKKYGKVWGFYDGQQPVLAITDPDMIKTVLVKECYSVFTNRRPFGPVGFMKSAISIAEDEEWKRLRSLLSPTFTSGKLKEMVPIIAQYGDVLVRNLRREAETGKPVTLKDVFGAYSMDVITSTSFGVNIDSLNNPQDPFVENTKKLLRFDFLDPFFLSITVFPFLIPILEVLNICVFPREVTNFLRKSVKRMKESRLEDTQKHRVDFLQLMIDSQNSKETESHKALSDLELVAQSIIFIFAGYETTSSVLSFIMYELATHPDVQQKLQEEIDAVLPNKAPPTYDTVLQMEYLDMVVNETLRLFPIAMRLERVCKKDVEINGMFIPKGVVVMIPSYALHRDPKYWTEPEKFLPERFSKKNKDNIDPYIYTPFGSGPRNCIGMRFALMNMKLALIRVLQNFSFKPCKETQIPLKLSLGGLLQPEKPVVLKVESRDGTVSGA
Chain of Voltage-gated inwardly rectifying potassium channel KCNH2 (Homo sapiens) (Q12809 whole entry, looked up): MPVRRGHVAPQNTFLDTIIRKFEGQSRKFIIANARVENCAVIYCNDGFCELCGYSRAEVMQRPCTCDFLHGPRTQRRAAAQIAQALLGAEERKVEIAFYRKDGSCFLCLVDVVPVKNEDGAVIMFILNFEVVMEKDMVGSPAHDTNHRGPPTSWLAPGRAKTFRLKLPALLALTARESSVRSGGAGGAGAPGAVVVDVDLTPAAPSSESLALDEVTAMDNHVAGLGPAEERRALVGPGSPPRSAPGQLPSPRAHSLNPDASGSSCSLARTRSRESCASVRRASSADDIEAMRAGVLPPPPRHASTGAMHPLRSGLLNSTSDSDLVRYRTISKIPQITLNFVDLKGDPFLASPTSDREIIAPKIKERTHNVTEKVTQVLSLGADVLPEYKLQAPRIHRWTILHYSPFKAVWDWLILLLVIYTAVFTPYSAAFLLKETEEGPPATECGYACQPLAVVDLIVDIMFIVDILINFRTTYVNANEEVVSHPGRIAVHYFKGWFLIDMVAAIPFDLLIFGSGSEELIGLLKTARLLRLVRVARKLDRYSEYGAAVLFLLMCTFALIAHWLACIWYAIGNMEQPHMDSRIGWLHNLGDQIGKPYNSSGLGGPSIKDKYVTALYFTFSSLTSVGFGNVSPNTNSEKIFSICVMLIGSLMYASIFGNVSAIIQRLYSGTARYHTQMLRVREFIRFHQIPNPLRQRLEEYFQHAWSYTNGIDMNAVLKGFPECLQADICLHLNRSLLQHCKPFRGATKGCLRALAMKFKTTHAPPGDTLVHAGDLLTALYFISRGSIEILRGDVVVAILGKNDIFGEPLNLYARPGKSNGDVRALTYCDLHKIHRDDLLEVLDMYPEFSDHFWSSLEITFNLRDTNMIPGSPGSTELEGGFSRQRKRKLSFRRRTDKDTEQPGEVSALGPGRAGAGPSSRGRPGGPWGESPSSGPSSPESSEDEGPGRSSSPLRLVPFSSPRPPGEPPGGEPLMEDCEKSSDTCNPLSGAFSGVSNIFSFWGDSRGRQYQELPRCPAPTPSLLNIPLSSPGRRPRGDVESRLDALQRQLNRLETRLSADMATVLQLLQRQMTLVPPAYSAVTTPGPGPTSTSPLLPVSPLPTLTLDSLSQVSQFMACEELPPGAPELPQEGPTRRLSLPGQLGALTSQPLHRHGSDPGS
Chain of Cytochrome P450 1A2 (Homo sapiens) (P05177 whole entry, looked up): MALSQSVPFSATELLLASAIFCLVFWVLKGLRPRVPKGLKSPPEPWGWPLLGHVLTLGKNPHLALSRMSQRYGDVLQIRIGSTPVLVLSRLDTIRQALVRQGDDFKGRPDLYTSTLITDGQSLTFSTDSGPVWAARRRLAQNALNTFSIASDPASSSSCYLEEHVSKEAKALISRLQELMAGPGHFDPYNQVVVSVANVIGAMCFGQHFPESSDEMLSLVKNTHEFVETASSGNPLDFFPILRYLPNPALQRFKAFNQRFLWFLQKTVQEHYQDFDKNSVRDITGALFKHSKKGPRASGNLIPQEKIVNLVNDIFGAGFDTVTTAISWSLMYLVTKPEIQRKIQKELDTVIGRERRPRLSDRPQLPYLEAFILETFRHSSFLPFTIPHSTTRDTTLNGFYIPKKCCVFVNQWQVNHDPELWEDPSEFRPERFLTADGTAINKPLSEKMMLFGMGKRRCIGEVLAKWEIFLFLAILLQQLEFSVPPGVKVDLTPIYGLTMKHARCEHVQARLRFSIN
Chain of Nuclear receptor subfamily 1 group I member 2 (Homo sapiens) (O75469 whole entry, looked up): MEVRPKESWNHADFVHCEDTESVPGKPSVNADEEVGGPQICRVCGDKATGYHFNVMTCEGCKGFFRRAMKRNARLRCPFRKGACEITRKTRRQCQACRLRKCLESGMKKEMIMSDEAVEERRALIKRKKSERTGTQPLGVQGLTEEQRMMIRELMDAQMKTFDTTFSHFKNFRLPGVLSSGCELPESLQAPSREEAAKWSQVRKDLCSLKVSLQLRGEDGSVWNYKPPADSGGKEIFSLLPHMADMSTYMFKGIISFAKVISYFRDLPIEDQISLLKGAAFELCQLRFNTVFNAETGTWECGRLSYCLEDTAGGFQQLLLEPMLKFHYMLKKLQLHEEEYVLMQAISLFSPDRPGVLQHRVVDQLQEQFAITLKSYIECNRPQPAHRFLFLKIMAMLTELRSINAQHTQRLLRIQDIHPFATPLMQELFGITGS

Turning to `COc1cc(CCC(C)=O)ccc1O`, the call in assay [1], in [3] and in [4] was inactive. In addition, the Potency entry in [2], in [5], in assay [6], in assay [7], in assay [8] and in [9] was “inactive” throughout. The Potency result in assay [10] was “inactive”.
As to `CCN1CCCC1CNC(=O)c1cc(S(N)(=O)=O)ccc1OC` (configuration not stated), the Potency result in assay [11], in assay [7] and in assay [10] was “inactive” throughout. Besides, the call in assay [1] and in assay [3] was inactive. Besides, in [6], the Potency was 20 µM (active).
As for `COc1cc(C(=O)N2CCOCC2)cc(OC)c1OC`, the Potency result in assay [11], in [5], in [13], in assay [14], in [6] and in assay [7] was “inactive” in each case. In addition, the Potency result in assay [8], in assay [9] and in [10] was “inactive” in each case. The call in assay [1], in assay [3] and in assay [4] was inactive. The max activation in [12] is -6.89% and 0.152%.
Take `CSc1nc(NC2CC2)nc(NC(C)(C)C)n1`: the Potency entry in assay [11] and in assay [2] was “inactive” in each case. Further, the molecule was called inactive in assay [1] and in assay [3]. Moreover, the Potency in assay [5] was 21.7 µM (active); in assay [7], 20 µM (active); in assay [8], 35.6 µM (active); in assay [15], 2.52 µM (active); in assay [10], 39.9 µM (active).
For `N#CC1(O)CCCCC1`, the Potency was 17.4 µM (active) in assay [11], 27.5 µM (active) in assay [2], 17.4 µM (active) in assay [5] and 40.2 µM (active) in assay [7]. For the same molecule, the outcome in [1] was inactive. Moreover, the Potency result in assay [9] and in assay [10] was “inactive” each time.
On to `CCN(CC)S(=O)(=O)c1ccc(C(=O)O)cc1`, for which the Potency entry in [11], in assay [2], in [5], in assay [13], in [14] and in assay [9] was “inactive” in each case. Also, in [10], the Potency result is “inactive”. The outcome in assay [1] and in assay [4] was inactive. Besides, the max activation in assay [12] was -1.28%. Besides, the Potency in [6] is 38.9 µM (active).
For the molecule `CO`, the Potency result in assay [11], in assay [2] and in assay [9] was “inactive” each time. Moreover, the molecule was classed as inactive in [1] and in assay [3]. For the same molecule, the max activation in [12] was -1.84%.
As to `[O-][N+](=Nc1ccccc1)c1ccccc1`, the Potency entry in [11], in [13], in [14], in assay [9] and in assay [10] was “inactive” each time. Besides, the outcome in assay [1], in assay [3] and in assay [4] was inactive. Also, the figures for the Potency in [5], in assay [7] and in [15] were 21.7 µM (active), 63.3 µM (active) and 5.64 µM (active), respectively. Further, the max activation in assay [12] was 13.9%.
On to `CCCCCCCCCCCCCCCCCCOCC(O)CO` (configuration not stated), for which the Potency entry in assay [11], in assay [5], in assay [13], in assay [14], in assay [6] and in assay [7] was “inactive” each time. In addition, the Potency result in [8], in [9] and in assay [10] was “inactive” throughout. Also, the result in [1], in [3] and in assay [4] was inactive. Also, the max activation in assay [12] was 3.52%.
Consider `C/C=C1\C(=O)C[C@H]2[C@@H]3CCC4=CC(=O)CC[C@]4(C)[C@H]3CC[C@]12C`, for which the Potency result in assay [11], in assay [6], in [15] and in assay [10] was “inactive” each time. Further, the molecule was classed as inactive in assay [1], in assay [3] and in assay [4]. The Potency was 6.2 µM (active) in assay [7] and 15.6 µM (active) in assay [8].
Turning to `CC(=O)NC(Cc1ccccc1)C(=O)O` (configuration not stated), the Potency result in assay [11], in assay [2], in assay [5], in assay [7], in [8] and in [15] was “inactive” in each case. In addition, the Potency entry in assay [9] and in assay [10] was “inactive” in each case. The call in assay [1] and in assay [3] was inactive.
In the case of `c1cc(CN2CCCCC2)cc(OCCCNc2nc3ccccc3s2)c1`, the Potency in assay [11] was 23.7 µM (active); in [5], 5.31 µM (active); in assay [14] it was 22.4 µM (active); in assay [6], 3.89 µM (active); in assay [9], 8.49 µM (active). For the same molecule, the result in [1] and in [3] was inactive. The max activation in [12] was 2.06%. Besides, the Potency result in assay [13], in [7], in assay [8] and in [15] was “inactive” throughout.
Consider `CCOC(=O)Nc1ccc2c(c1)N(C(=O)CCN1CCOCC1)c1ccccc1S2`, for which the Potency result in [11], in assay [2], in assay [15] and in [9] was “inactive” throughout. The result in [1] and in [3] was inactive. The Potency is 7.5 µM (active) in assay [5], 7.76 µM (active) in assay [7] and 15.5 µM (active) in [8].
